{
  "source": "the supplement of paper PMC4954754",
  "note": "± gives the uncertainty stated by the source.",
  "data": [
    {"tested_on": "HEK293T-Rex XBP1-RLuc", "experiment": "XBP1-RLuc splicing reporter activation, triplicate, relative to 500 nM thapsigargin (% of thapsigargin); higher = stronger IRE1/XBP1s reporter activation", "details": "6.8 µM; 18 h; screen: confirmation", "description": "(§1)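 HEK293T-Rex cells stably expressing the ERSE-firefly luciferase (BiP promoter, ATF6-preferring) or XBP1-splicing Renilla luciferase (IRE1/XBP1s) reporter, 1536-well plates, compound at 6.8 µM for 18 hr at 37 °C; luminescence read […] and expressed as % activation = 100*(compound - median DMSO)/(median 500 nM thapsigargin - median DMSO). Primary screen was single-pass; confirmation screen in triplicate (mean ± SD).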", "values": [
      {"smiles": "COc1ccc(/C=C2\\SC(=O)NC2=Nc2ccc(C)cc2)c(OC)c1", "XBP1-RLuc splicing reporter activation": "6.33 ± 0.42"},
      {"smiles": "CCOc1cc(/C=C2/NC(=O)N(Cc3ccc(F)cc3)C2=O)ccc1O", "XBP1-RLuc splicing reporter activation": "33.6 ± 2.1"},
      {"smiles": "CN(C)/C=N/C1=C(C#N)C(c2ccc3c(c2)OCO3)c2ccc3ccccc3c2O1", "note": "(centres undefined)", "XBP1-RLuc splicing reporter activation": "1.3 ± 3.6"},
      {"smiles": "O=C(Nc1ccccc1O)c1ccc(C(=O)c2ccccc2)cc1", "XBP1-RLuc splicing reporter activation": "10.4 ± 0.77"},
      {"smiles": "N#CC1=C(N)Oc2c(ccc3ccccc23)C1c1ccccc1", "note": "(centres undefined)", "XBP1-RLuc splicing reporter activation": "14.2 ± 1.1"},
      {"smiles": "COc1ccc(/C=C/c2ccc3cccc(OC(C)=O)c3n2)cc1OC(C)=O", "XBP1-RLuc splicing reporter activation": "6.25 ± 0.81"},
      {"smiles": "O=c1[nH]c(/C=C2\\C=Nc3ccccc32)c(O)n1-c1ccc(Cl)cc1", "XBP1-RLuc splicing reporter activation": "43.1 ± 3.6"},
      {"smiles": "O=C1N/C(=C\\c2ccc(O)cc2)C(O)=C1C=NCc1ccccc1", "XBP1-RLuc splicing reporter activation": "49.1 ± 2.3"},
      {"smiles": "COc1ccc(-c2cnnc(N/N=C/c3ccc(O)c(O)c3)n2)cc1", "XBP1-RLuc splicing reporter activation": "24 ± 2.2"},
      {"smiles": "Nc1ccccc1NC(=O)c1ccc(C(=O)Nc2ccccc2N)cc1", "XBP1-RLuc splicing reporter activation": "4.04 ± 0.55"},
      {"smiles": "CCN1C(=O)/C(=C\\c2ccc(O)cc2O)SC1=S", "XBP1-RLuc splicing reporter activation": "13.6 ± 1.7"},
      {"smiles": "O=C(Nc1ccc(Cl)cn1)c1ccc(Cl)cc1Cl", "XBP1-RLuc splicing reporter activation": "0.717 ± 0.56"},
      {"smiles": "CN(c1ccccc1)S(=O)(=O)c1cccc(C(=O)NCCc2ccc(O)c(O)c2)c1", "XBP1-RLuc splicing reporter activation": "33.2 ± 0.95"},
      {"smiles": "CC(=O)c1cccc(Nc2nc(-c3ccc(O)c(O)c3)cs2)c1", "XBP1-RLuc splicing reporter activation": "21.8 ± 1.3"},
      {"smiles": "O=[N+]([O-])c1ccc(/C=C/c2ccc(O)cc2)cc1", "XBP1-RLuc splicing reporter activation": "19.2 ± 1.3"},
      {"smiles": "COc1c(O)cc2oc(-c3ccc(O)c(O)c3)cc(=O)c2c1O", "XBP1-RLuc splicing reporter activation": "53.7 ± 3.8"},
      {"smiles": "N#CC1=C(N)Oc2c(ccc3ccccc23)C1c1ccsc1", "note": "(centres undefined)", "XBP1-RLuc splicing reporter activation": "9.04 ± 1.1"},
      {"smiles": "CCOc1cccc(C(=O)Nc2ccc(Br)cn2)c1", "XBP1-RLuc splicing reporter activation": "2.81 ± 1.5"},
      {"smiles": "COc1ccccc1/C=C/C(=O)Nc1ccc(Cl)cn1", "XBP1-RLuc splicing reporter activation": "-1.93 ± 1.5"},
      {"smiles": "C=CCNC(=O)c1sc2nc3cc(C)c(C)cc3cc2c1N", "XBP1-RLuc splicing reporter activation": "-0.518 ± 1.4"},
      {"smiles": "C/C(=N\\NC(=O)c1n[nH]c2c1CCCC2)c1ccc(Br)cc1", "XBP1-RLuc splicing reporter activation": "2.87 ± 0.99"},
      {"smiles": "COc1ccc(C(=O)Nc2nnc(-c3cccs3)s2)cc1", "XBP1-RLuc splicing reporter activation": "0.956 ± 0.85"},
      {"smiles": "CC(Oc1ccc(Cl)cc1Cl)C(=O)NNC(=O)c1ccc(O)c(O)c1", "note": "(centres undefined)", "XBP1-RLuc splicing reporter activation": "15.4 ± 1.8"},
      {"smiles": "Cc1ccc(NC(=S)NC(=O)C(=O)Nc2ccccc2)cc1", "XBP1-RLuc splicing reporter activation": "58.6 ± 3.3"},
      {"smiles": "O=C(NC1CCCC1)c1cc(-c2cccs2)on1", "XBP1-RLuc splicing reporter activation": "4.95 ± 0.3"},
      {"smiles": "OCCNc1nc(Nc2ccc(Cl)cc2)nc2ccccc12", "XBP1-RLuc splicing reporter activation": "32.6 ± 2.5"},
      {"smiles": "Cc1cc2nc(/C(C#N)=C/c3ccco3)[nH]c2cc1C", "XBP1-RLuc splicing reporter activation": "4.3 ± 0.47"},
      {"smiles": "CCOc1cc(C2C(C(=O)OC3CCCCC3)=C(C)NC3=C2C(=O)CC(c2ccc(OC)cc2)C3)cc(Br)c1O", "note": "(centres undefined)", "XBP1-RLuc splicing reporter activation": "18.5 ± 2.8"},
      {"smiles": "Oc1ccc(/C=N/Nc2cccc3cccnc23)c(O)c1", "XBP1-RLuc splicing reporter activation": "26 ± 1.3"},
      {"smiles": "O=c1/c(=C/c2ccc(O)c(O)c2)sc2nc3ccccc3n12", "XBP1-RLuc splicing reporter activation": "6.32 ± 0.52"},
      {"smiles": "NN1C(=O)/C(=C/c2ccc(O)c(O)c2)SC1=S", "XBP1-RLuc splicing reporter activation": "16.7 ± 0.56"},
      {"smiles": "COc1ccc(CCNC(=O)c2cccc(-c3ccc(N4CCOCC4)nc3)c2)cc1", "XBP1-RLuc splicing reporter activation": "1.79 ± 0.38"},
      {"smiles": "Cc1cc(C)nc(Nc2nc(-c3ccc(O)c(O)c3)cs2)n1", "XBP1-RLuc splicing reporter activation": "13.9 ± 9.7"},
      {"smiles": "O=C1N/C(=C/c2ccc(O)cc2)C(=O)N1Cc1ccc(Br)cc1", "XBP1-RLuc splicing reporter activation": "33.3 ± 4.9"},
      {"smiles": "c1ccc2cc(-c3cnnc(N4CCOCC4)n3)ccc2c1", "XBP1-RLuc splicing reporter activation": "1.22 ± 0.96"},
      {"smiles": "CCCNC(=O)c1ccc2nc(-c3ccc4[nH]ccc4c3)sc2c1", "XBP1-RLuc splicing reporter activation": "-0.994 ± 0.65"},
      {"smiles": "C=CCNC(=O)c1cc(-c2ccc(F)cc2)on1", "XBP1-RLuc splicing reporter activation": "1.92 ± 2.1"}
    ]},
    {"tested_on": "HEK293T-Rex ERSE-FLuc", "experiment": "ERSE-FLuc reporter activation, triplicate confirmation, relative to 500 nM thapsigargin (% of thapsigargin); higher = stronger ATF6/ERSE reporter activation", "details": "6.8 µM; 18 h; screen: confirmation", "description": "as §1", "values": [
      {"smiles": "COc1ccc(/C=C2\\SC(=O)NC2=Nc2ccc(C)cc2)c(OC)c1", "ERSE-FLuc reporter activation": "26.8 ± 1.3"},
      {"smiles": "CCOc1cc(/C=C2/NC(=O)N(Cc3ccc(F)cc3)C2=O)ccc1O", "ERSE-FLuc reporter activation": "32.8 ± 5.4"},
      {"smiles": "CN(C)/C=N/C1=C(C#N)C(c2ccc3c(c2)OCO3)c2ccc3ccccc3c2O1", "note": "(centres undefined)", "ERSE-FLuc reporter activation": "26.1 ± 9.6"},
      {"smiles": "O=C(Nc1ccccc1O)c1ccc(C(=O)c2ccccc2)cc1", "ERSE-FLuc reporter activation": "41.5 ± 9.7"},
      {"smiles": "N#CC1=C(N)Oc2c(ccc3ccccc23)C1c1ccccc1", "note": "(centres undefined)", "ERSE-FLuc reporter activation": "27.3 ± 3.3"},
      {"smiles": "COc1ccc(/C=C/c2ccc3cccc(OC(C)=O)c3n2)cc1OC(C)=O", "ERSE-FLuc reporter activation": "39.7 ± 5.5"},
      {"smiles": "O=c1[nH]c(/C=C2\\C=Nc3ccccc32)c(O)n1-c1ccc(Cl)cc1", "ERSE-FLuc reporter activation": "41.4 ± 5.5"},
      {"smiles": "O=C1N/C(=C\\c2ccc(O)cc2)C(O)=C1C=NCc1ccccc1", "ERSE-FLuc reporter activation": "27.6 ± 6.4"},
      {"smiles": "COc1ccc(-c2cnnc(N/N=C/c3ccc(O)c(O)c3)n2)cc1", "ERSE-FLuc reporter activation": "35.9 ± 7.5"},
      {"smiles": "Nc1ccccc1NC(=O)c1ccc(C(=O)Nc2ccccc2N)cc1", "ERSE-FLuc reporter activation": "25.1 ± 3.8"},
      {"smiles": "CCN1C(=O)/C(=C\\c2ccc(O)cc2O)SC1=S", "ERSE-FLuc reporter activation": "36.3 ± 8.3"},
      {"smiles": "O=C(Nc1ccc(Cl)cn1)c1ccc(Cl)cc1Cl", "ERSE-FLuc reporter activation": "27.1 ± 2.4"},
      {"smiles": "CN(c1ccccc1)S(=O)(=O)c1cccc(C(=O)NCCc2ccc(O)c(O)c2)c1", "ERSE-FLuc reporter activation": "44.7 ± 3.8"},
      {"smiles": "CC(=O)c1cccc(Nc2nc(-c3ccc(O)c(O)c3)cs2)c1", "ERSE-FLuc reporter activation": "31.6 ± 5.1"},
      {"smiles": "O=[N+]([O-])c1ccc(/C=C/c2ccc(O)cc2)cc1", "ERSE-FLuc reporter activation": "28.8 ± 3.3"},
      {"smiles": "COc1c(O)cc2oc(-c3ccc(O)c(O)c3)cc(=O)c2c1O", "ERSE-FLuc reporter activation": "133 ± 21"},
      {"smiles": "N#CC1=C(N)Oc2c(ccc3ccccc23)C1c1ccsc1", "note": "(centres undefined)", "ERSE-FLuc reporter activation": "25.8 ± 2.7"},
      {"smiles": "CCOc1cccc(C(=O)Nc2ccc(Br)cn2)c1", "ERSE-FLuc reporter activation": "26 ± 3.3"},
      {"smiles": "COc1ccccc1/C=C/C(=O)Nc1ccc(Cl)cn1", "ERSE-FLuc reporter activation": "27.9 ± 6.6"},
      {"smiles": "C=CCNC(=O)c1sc2nc3cc(C)c(C)cc3cc2c1N", "ERSE-FLuc reporter activation": "30.2 ± 5.3"},
      {"smiles": "C/C(=N\\NC(=O)c1n[nH]c2c1CCCC2)c1ccc(Br)cc1", "ERSE-FLuc reporter activation": "27.2 ± 1.9"},
      {"smiles": "COc1ccc(C(=O)Nc2nnc(-c3cccs3)s2)cc1", "ERSE-FLuc reporter activation": "26.3 ± 5"},
      {"smiles": "CC(Oc1ccc(Cl)cc1Cl)C(=O)NNC(=O)c1ccc(O)c(O)c1", "note": "(centres undefined)", "ERSE-FLuc reporter activation": "28.5 ± 5.5"},
      {"smiles": "Cc1ccc(NC(=S)NC(=O)C(=O)Nc2ccccc2)cc1", "ERSE-FLuc reporter activation": "139 ± 11"},
      {"smiles": "O=C(NC1CCCC1)c1cc(-c2cccs2)on1", "ERSE-FLuc reporter activation": "25.7 ± 2.1"},
      {"smiles": "OCCNc1nc(Nc2ccc(Cl)cc2)nc2ccccc12", "ERSE-FLuc reporter activation": "67.9 ± 10"},
      {"smiles": "Cc1cc2nc(/C(C#N)=C/c3ccco3)[nH]c2cc1C", "ERSE-FLuc reporter activation": "34.1 ± 8.6"},
      {"smiles": "CCOc1cc(C2C(C(=O)OC3CCCCC3)=C(C)NC3=C2C(=O)CC(c2ccc(OC)cc2)C3)cc(Br)c1O", "note": "(centres undefined)", "ERSE-FLuc reporter activation": "27.2 ± 9.1"},
      {"smiles": "Oc1ccc(/C=N/Nc2cccc3cccnc23)c(O)c1", "ERSE-FLuc reporter activation": "40.8 ± 12"},
      {"smiles": "O=c1/c(=C/c2ccc(O)c(O)c2)sc2nc3ccccc3n12", "ERSE-FLuc reporter activation": "37.5 ± 3.7"},
      {"smiles": "NN1C(=O)/C(=C/c2ccc(O)c(O)c2)SC1=S", "ERSE-FLuc reporter activation": "38.3 ± 1"},
      {"smiles": "COc1ccc(CCNC(=O)c2cccc(-c3ccc(N4CCOCC4)nc3)c2)cc1", "ERSE-FLuc reporter activation": "48.7 ± 4.2"},
      {"smiles": "Cc1cc(C)nc(Nc2nc(-c3ccc(O)c(O)c3)cs2)n1", "ERSE-FLuc reporter activation": "47.4 ± 6.5"},
      {"smiles": "O=C1N/C(=C/c2ccc(O)cc2)C(=O)N1Cc1ccc(Br)cc1", "ERSE-FLuc reporter activation": "37.1 ± 3.6"},
      {"smiles": "c1ccc2cc(-c3cnnc(N4CCOCC4)n3)ccc2c1", "ERSE-FLuc reporter activation": "29 ± 8.7"},
      {"smiles": "CCCNC(=O)c1ccc2nc(-c3ccc4[nH]ccc4c3)sc2c1", "ERSE-FLuc reporter activation": "33.4 ± 9.7"},
      {"smiles": "C=CCNC(=O)c1cc(-c2ccc(F)cc2)on1", "ERSE-FLuc reporter activation": "25.1 ± 4.7"}
    ]}
  ]
}
